Each structure is given as a SMILES string. This is part of a sample that, as a whole, favours compounds with a hit. Of some 79,000 tested, about 15% had one in any assay. Values without a mark were called inactive. Active and inactive are the calls of the source. Rule as the data show it: active = growth inhibition above about 70%; inactive = the rest. Where a SMILES comes first, the peptide text is derived from it. [ ]: non-standard residue; d: D form. ξ: configuration not given here. ξD = NC(CC(=O)O)C(=O)O

A short description of assay [1]: NCI Yeast Anticancer Drug Screen. Data for the rad50 strain (AID 155).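 Also: 0% = growth of vehicle-only cultures of the same strain.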 Particulars: S. cerevisiae rad50 strain growth inhibition, stronger effect = higher value. Summed up: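 DNA repair mutant yeast, compound exposure, growth read-out; inhibition is taken relative to vehicle.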
The nature of assay [2]: NCI Yeast Anticancer Drug Screen. Data for the mec2-1 strain (AID 157). Particulars: S. cerevisiae mec2-1 strain, stronger effect = higher value. Summed up:
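Growth inhibition is read against vehicle-treated controls after compound exposure of the mec2-1 yeast strain, which is defective in DNA damage repair or cell cycle control.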

A short description of assay [3]: NCI Yeast Anticancer Drug Screen. Data for the sgs1 mgt1 strain (AID 161).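 Also: 0% = growth of cultures given vehicle only.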 Particulars: S. cerevisiae sgs1 mgt1 strain, stronger effect = higher value. Summed up:
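Growth of a repair-deficient yeast mutant was monitored after compound treatment and expressed as inhibition relative to vehicle-treated cultures.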

Assay [4] is described as follows: NCI Yeast Anticancer Drug Screen. Data for the cln2 rad14 strain (AID 165).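 Also: 0% = growth equal to vehicle treated cultures.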 Particulars: S. cerevisiae cln2 rad14 strain, stronger effect = higher value. Summed up:
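Growth inhibition, relative to vehicle-treated controls, is the read-out. The test organism is a yeast strain with defined genetic alterations, cln2 rad14.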

Assay [5] can be described thus: NCI Yeast Anticancer Drug Screen. Data for the bub3 strain (AID 167). Particulars: S. cerevisiae bub3 mutant strain, stronger effect = higher value. Summed up: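 In this screen, a yeast mutant lacking normal mitotic checkpoint function is challenged with compound. Relative growth versus vehicle gives the inhibition value.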
A short description of assay [6]: NCI Yeast Anticancer Drug Screen. Data for the mlh1 rad18 strain (AID 175). The following applies: S. cerevisiae mlh1 rad18 strain growth inhibition, stronger effect = higher value. Put shortly:
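Cells of a genetically altered yeast strain, deficient in DNA damage repair, were treated with compound. Their growth was then compared with that of vehicle-treated cultures to give inhibition.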

Where [7] appears, read: at 5.0 µM (retest, dose inferred, filed as 0.5).
Setting [8] is: at 50.0 µM (retest, dose inferred, filed as 5.0).

With `CC1C(c2ccccc2)OCCN1C(=S)Nc1ccc(S(=O)(=O)N2CCCCC2)cc1` (configuration not stated), the growth inhibition is 46% in assay [1] (setting [7]); 86% (active) in assay [1] (setting [8]); 85.4% (active) in assay [1] (at 50.0 µM); 46% in assay [2] (setting [7]); 84% (active) in assay [2] (setting [8]); 89.2% (active) in assay [2] (at 50.0 µM). Further, the growth inhibition was 65% in assay [3] (setting [7]); 97% (active) in assay [3] (setting [8]); 91.5% (active) in assay [3] (at 50.0 µM); 62% in assay [4] (setting [7]); 96% (active) in assay [4] (setting [8]); 89.7% (active) in assay [4] (at 50.0 µM). Moreover, the growth inhibition in assay [5] (setting [7]) was 73% (active); in assay [5] (setting [8]), 96% (active); in assay [5] (at 50.0 µM), 90.1% (active); in assay [6] (setting [7]) it was 43%; in assay [6] (setting [8]), 88% (active); in assay [6] (at 50.0 µM), 86.4% (active).
Take `NC(=Nc1nc(-c2ccccn2)cc2ccccc12)c1ccccn1`: the growth inhibition in assay [1] (setting [7]) is 54%; in assay [1] (setting [8]) it was 70% (active); in assay [1] (at 50.0 µM), 77.2% (active); in assay [2] (setting [7]) it was 54%; in assay [2] (setting [8]), 66%; in assay [2] (at 50.0 µM), 67.7%. For the same compound, the growth inhibition in assay [3] (setting [7]) was 64%; in assay [3] (setting [8]), 72% (active); in assay [3] (at 50.0 µM) it was 69.2%; in assay [4] (setting [7]) it was 60%; in assay [4] (setting [8]) it was 71% (active); in assay [4] (at 50.0 µM), 68.6%. The growth inhibition is 73% (active) in assay [5] (setting [7]); 77% (active) in assay [5] (setting [8]); 71.3% (active) in assay [5] (at 50.0 µM); 61% in assay [6] (setting [7]); 69% in assay [6] (setting [8]); 72.2% (active) in assay [6] (at 50.0 µM).
`Cc1cc(C)c([I+]c2c(C)cc(C)cc2C)c(C)c1`: the growth inhibition is 10% in assay [1] (setting [7]); 95% (active) in assay [1] (setting [8]); 57.8% in assay [1] (at 50.0 µM); 20% in assay [2] (setting [7]); 97% (active) in assay [2] (setting [8]); 73.4% (active) in assay [2] (at 50.0 µM). Besides, the growth inhibition is 9% in assay [3] (setting [7]); 95% (active) in assay [3] (setting [8]); 60.6% in assay [3] (at 50.0 µM); 16% in assay [4] (setting [7]); 97% (active) in assay [4] (setting [8]); 56.6% in assay [4] (at 50.0 µM). Besides, the growth inhibition is 52% in assay [5] (setting [7]); 98% (active) in assay [5] (setting [8]); 60% in assay [5] (at 50.0 µM); 16% in assay [6] (setting [7]); 72% (active) in assay [6] (setting [8]); 71% (active) in assay [6] (at 50.0 µM).
Turning to `OC(c1cc2ccc(C(F)(F)F)cc2c2cc(C(F)(F)F)ccc12)C1CCCCN1` (configuration not stated), the growth inhibition in assay [1] (setting [7]) was 85% (active); in assay [1] (setting [8]), 98% (active); in assay [1] (at 50.0 µM), 89.6% (active); in assay [2] (setting [7]) it was 77% (active); in assay [2] (setting [8]), 98% (active); in assay [2] (at 50.0 µM), 92% (active). The growth inhibition in assay [3] (setting [7]) is 96% (active); in assay [3] (setting [8]) it was 98% (active); in assay [3] (at 50.0 µM) it was 88.9% (active); in assay [4] (setting [7]), 44%; in assay [4] (setting [8]) it was 97% (active); in assay [4] (at 50.0 µM), 88.2% (active). Moreover, the growth inhibition in assay [5] (setting [7]) was 91% (active); in assay [5] (setting [8]), 99% (active); in assay [5] (at 50.0 µM), 85.5% (active); in assay [6] (setting [7]), 97% (active); in assay [6] (setting [8]), 97% (active); in assay [6] (at 50.0 µM) it was 85.7% (active).
Consider `O=C1Nc2ccc(Br)cc2C1=O`, for which the growth inhibition was -8% in assay [1] (setting [7]); 95% (active) in assay [1] (setting [8]); 96.9% (active) in assay [1] (at 50.0 µM); -31% in assay [2] (setting [7]); 64% in assay [2] (setting [8]); 99.7% (active) in assay [2] (at 50.0 µM). The growth inhibition is -5% in assay [3] (setting [7]); 42% in assay [3] (setting [8]); 99.8% (active) in assay [3] (at 50.0 µM); -6% in assay [4] (setting [7]); 36% in assay [4] (setting [8]); 66.9% in assay [4] (at 50.0 µM). For the same compound, the growth inhibition in assay [5] (setting [7]) is -13%; in assay [5] (setting [8]) it was 98% (active); in assay [5] (at 50.0 µM) it was 99.4% (active); in assay [6] (setting [7]), -9%; in assay [6] (setting [8]), 91% (active); in assay [6] (at 50.0 µM) it was 99.6% (active).
Consider `CCN(CC)CCNC(Cc1ccccc1)c1ccc(OCc2ccccc2)cc1` (configuration not stated), for which the growth inhibition was 39% in assay [1] (setting [7]); 98% (active) in assay [1] (setting [8]); 86.7% (active) in assay [1] (at 50.0 µM); 28% in assay [2] (setting [7]); 98% (active) in assay [2] (setting [8]); 42.4% in assay [2] (at 50.0 µM). Also, the growth inhibition in assay [3] (setting [7]) was 42%; in assay [3] (setting [8]), 99% (active); in assay [3] (at 50.0 µM), 72% (active); in assay [4] (setting [7]), 35%; in assay [4] (setting [8]) it was 94% (active); in assay [4] (at 50.0 µM) it was 57.2%. Also, the growth inhibition in assay [5] (setting [7]) is 49%; in assay [5] (setting [8]) it was 99% (active); in assay [5] (at 50.0 µM) it was 87.6% (active); in assay [6] (setting [7]), 47%; in assay [6] (setting [8]), 98% (active); in assay [6] (at 50.0 µM), 84.8% (active).
With `NCC(=O)NC(CC(=O)O)C(=O)O` (configuration not stated) (H-Gly-[ξD]-OH), the growth inhibition in assay [1] (setting [7]) is -1%; in assay [1] (setting [8]) it was 10%; in assay [1] (at 50.0 µM), 12.7%; in assay [2] (setting [7]), -6%; in assay [2] (setting [8]) it was -12%; in assay [2] (at 50.0 µM), 9.15%. Moreover, the growth inhibition in assay [3] (setting [7]) is -10%; in assay [3] (setting [8]), 20%; in assay [3] (at 50.0 µM), 13.2%; in assay [4] (setting [7]), -2%; in assay [4] (setting [8]), 14%; in assay [4] (at 50.0 µM), 1.05%. Moreover, the growth inhibition in assay [5] (setting [7]) was 9%; in assay [5] (setting [8]), 9%; in assay [5] (at 50.0 µM) it was 8.05%; in assay [6] (setting [7]), 8%; in assay [6] (setting [8]), 16%; in assay [6] (at 50.0 µM), 32.2%.
Regarding `Cn1c(-c2ccccc2)c(/C=C/C2=[N+](C)c3ccccc3C2(C)C)c2ccccc21`, the growth inhibition in assay [1] (setting [7]) is 88% (active); in assay [1] (setting [8]) it was 99% (active); in assay [1] (at 50.0 µM), 99.6% (active); in assay [2] (setting [7]), 72% (active); in assay [2] (setting [8]), 99% (active); in assay [2] (at 50.0 µM) it was 99.6% (active). The growth inhibition in assay [3] (setting [7]) was 96% (active); in assay [3] (setting [8]) it was 56%; in assay [3] (at 50.0 µM), 99.6% (active); in assay [4] (setting [7]) it was 59%; in assay [4] (setting [8]) it was 98% (active); in assay [4] (at 50.0 µM), 99% (active). The growth inhibition in assay [5] (setting [7]) is 93% (active); in assay [5] (setting [8]), 100% (active); in assay [5] (at 50.0 µM) it was 99.5% (active); in assay [6] (setting [7]), 89% (active); in assay [6] (setting [8]), 99% (active); in assay [6] (at 50.0 µM), 99% (active).
Turning to `OC(c1cc(-c2ccc(Cl)cc2)nc2c(Cl)cccc12)C1CCCCN1` (configuration not stated), the growth inhibition is 73% (active) in assay [1] (setting [7]); 93% (active) in assay [1] (setting [8]); 99.8% (active) in assay [1] (at 50.0 µM); 26% in assay [2] (setting [7]); 55% in assay [2] (setting [8]); 99.8% (active) in assay [2] (at 50.0 µM). Also, the growth inhibition in assay [3] (setting [7]) was 93% (active); in assay [3] (setting [8]) it was 100% (active); in assay [3] (at 50.0 µM), 99.9% (active); in assay [4] (setting [7]), 20%; in assay [4] (setting [8]) it was 66%; in assay [4] (at 50.0 µM) it was 99% (active). The growth inhibition in assay [5] (setting [7]) was 28%; in assay [5] (setting [8]) it was 93% (active); in assay [5] (at 50.0 µM) it was 99.5% (active); in assay [6] (setting [7]), 69%; in assay [6] (setting [8]), 88% (active); in assay [6] (at 50.0 µM), 99.5% (active).

For the origin of these results see PubChem BioAssay (NCI).
